# Experimental data reported in ChEMBL document CHEMBL4513146, “CO-ADD screening of Karazin Kharkiv National University (Ukraine) compounds”.
# Measured potencies and affinities stand elsewhere.
# Columns and labels:
# [1] = tested on: Klebsiella pneumoniae; conditions: Concentration 32 ug.mL-1;; ASSAY_TEST Inhibition of Bacterial Growth; detection method Absorption (OD600); MEDIA CAMHB; plate type 384well; NBS; CORNING #3640; time 18 hr
# [2] = tested on: Candida albicans; conditions: Concentration 32 ug.mL-1; ASSAY_TEST Inhibition of Fungal Growth; detection method Absorption (OD530)
# [3] = tested on: Cryptococcus neoformans; conditions: Concentration 32 ug.mL-1; ASSAY_TEST Inhibition of Fungal Growth; detection method Resazurin; Absorption (OD600-OD570); plate type 384well; NBS; CORNING #3640
Structure (SMILES),Inhibition [1] [%],Inhibition [2] [%],Inhibition [3] [%]
CCc1nnc2ccc(S(=O)(=O)N(Cc3ccc(OC)c(F)c3)c3ccccc3)cn12,-3.43,-0.62,-5.32
CC1CCCN(c2nccn3c(=O)n(CC(=O)Nc4ccc(Br)cc4F)nc23)C1 (configuration not stated),5.81,5.05,-8.97
Cc1nnc2ccc(S(=O)(=O)N(Cc3cccc(F)c3)c3cc(F)cc(F)c3)cn12,10.98,-1.03,-12.8
CCc1cccc(NC(=O)CSc2nnc3c(=O)n(-c4cccc(OC)c4)ccn23)c1,7.34,13.59,-2.76
CC(C)c1ccc(NC(=O)Cn2nc3ccc(SCc4ccc(Cl)cc4)nn3c2=O)cc1,6.44,14.48,-27.26
Cc1ccc(Oc2nccn3c(=O)n(CC(=O)Nc4ccc(C)cc4Cl)nc23)cc1,4.57,3.92,-3.03
Cc1ccc(N(CC(=O)OC(C)(C)C)S(=O)(=O)c2ccc3nnc(C)n3c2)cc1,4.9,1.78,-16.68
Cc1ccc(Oc2nccn3c(=O)n(CC(=O)NCCC4=CCCCC4)nc23)cc1,12.14,4.38,-9.17
CCc1nnc2c(S(=O)(=O)N(Cc3cccc(F)c3)c3ccc(C)c(C)c3)cccn12,12.58,3.78,-9.15
CC(C)c1nnc2c(=O)n(CC(=O)Nc3ccc(F)cc3)c3ccccc3n12,21.13,1.82,-21.16
COc1cc(OC)c(NC(=O)Cn2nc3ccc(SC4CCCCC4)nn3c2=O)cc1Cl,10.6,29.07,-6.25
CC(C)Cn1c(=O)c2sccc2n2c(=O)n(Cc3ccc(N4CCCC4=O)cc3)nc12,9.72,1.08,-27.68
Cc1ccc(-c2cc3c4nn(CC(=O)Nc5ccc(Cl)cc5)c(=O)n4ccn3n2)cc1C,-7.29,11.19,-17.93
Cc1cccc(Sc2nccn3c(=O)n(CC(=O)Nc4ccc(Br)cc4C)nc23)c1,8.64,6.35,-17.23
CC1CCCN(c2nccn3c(=O)n(CC(=O)Nc4ccc(F)cc4F)nc23)C1 (configuration not stated),-1.65,1.98,-8.2
COc1ccc(N(Cc2cccc(C)c2)S(=O)(=O)c2ccc3nncn3c2)cc1,-1.75,4.35,-8.71
Cc1ccc(Oc2nccn3c(=O)n(CC(=O)Nc4ccc(F)cc4F)nc23)cc1,1.97,0.56,-6.68
O=c1c2sccc2n2c(=O)n(Cc3ccccc3F)nc2n1CCc1ccccc1,8.76,0.77,-30.71
COC(=O)c1ccc(NC(=O)Cn2nc3c4cc(-c5ccc(Cl)cc5)nn4ccn3c2=O)cc1,10.1,2.64,-4.53
CCc1ccccc1Sc1nccn2c(=O)n(CC(=O)NCc3ccc(OC)cc3)nc12,1.83,2.04,-1.62

Structure (SMILES),Inhibition [1] [%],Inhibition [2] [%],Inhibition [3] [%]
CCOc1ccc(C(=O)CSc2nnc3c(=O)n(-c4ccc(OCC)cc4)ccn23)cc1,14.22,5.82,-6.09
O=C(Cn1nc2c(N3CCOCC3)nccn2c1=O)NCc1cc(F)cc(F)c1,6.28,4.54,-8.22
O=S(=O)(c1cccn2cnnc12)N(Cc1ccccc1F)c1ccc(F)c(F)c1,13.33,5.39,-3.16
CCOc1ccc(NC(=O)Cn2nc3c(SCc4ccc(Cl)cc4)nccn3c2=O)cc1,5.7,17.72,-25.81
CCOC(=O)c1cccc(NC(=O)CSc2nnc3ccc(C(=O)Nc4cccc(F)c4)cn23)c1,3.6,0.96,-5.2
CCOc1ccc(-n2ccn3c(SCC(=O)c4cccc(Cl)c4)nnc3c2=O)cc1,10.21,2.76,-7.79
CCc1ccccc1NC(=O)Cn1nc2n(CCC(C)C)c(=O)c3sccc3n2c1=O,0.67,8.44,-17.68
O=c1c2nn(Cc3cccc([N+](=O)[O-])c3)c(=O)n2ccn1-c1ccccc1,9.21,0.04,-10.2
COc1cc(OC)c(NC(=O)Cn2nc3c(Oc4ccccc4)nccn3c2=O)cc1Cl,-10.94,2.58,-9.36
CCOc1ccc(C(=O)Cn2nc3n(CCC(C)C)c(=O)c4sccc4n3c2=O)cc1,4.69,2.69,-12.75
COc1ccc(NC(=O)Cn2nc3c(Sc4ccccc4)nccn3c2=O)cc1,7.48,1.47,-16
O=c1c2sccc2n2c(=O)n(Cc3ccc(Br)cc3)nc2n1CCc1ccccc1,-2.03,27.87,-16.22
Cc1ccc(NC(=O)Cn2nc3ccc(-c4ccc(C)c(C)c4)nn3c2=O)cc1,11.7,-0.59,-13.68
Cc1ccc(-c2cc3c4nnc(CCC(=O)NCc5ccc(C(F)(F)F)cc5)n4ccn3n2)cc1C,10.93,3.64,-31.79
COc1ccc(NC(=O)c2ccc3nn(CC(=O)Nc4cccc(SC)c4)c(=O)n3c2)cc1,-1.25,7.63,-24.03
CSc1cccc(NC(=O)Cn2nc3ccc(-c4ccccc4)nn3c2=O)c1,-3.17,3.96,-8.45
Cc1cccc(NC(=O)Cn2nc3c(SC4CCCCC4)nccn3c2=O)c1C,7.9,-1.44,-15.81
CCOC(=O)c1ccc(NC(=O)Cn2nc3c(Oc4ccccc4)nccn3c2=O)cc1,1.59,-0.16,-7.75
COc1ccccc1NC(=O)Cn1nc2c(Sc3ccccc3)nccn2c1=O,-2.04,1.31,-4.93
COc1ccc(NC(=O)CSc2nnc3ccc(C(=O)Nc4cccc(F)c4)cn23)cc1,4.36,3.08,-2.63

Structure (SMILES),Inhibition [1] [%],Inhibition [2] [%],Inhibition [3] [%]
Cc1cc(C)cc(Nc2nc(C)cc3nn(CC(=O)NCc4ccco4)c(=O)n23)c1,10.95,2.86,-8.71
Cc1ccc(Cn2nc3c(=O)n(-c4cccc(F)c4)ccn3c2=O)cc1,1.12,5.68,-10.74
CCc1nnc2ccc(S(=O)(=O)N(Cc3ccc(F)cc3)c3ccc(OC)cc3)cn12,5.94,-0.37,-3.5
COc1ccc(NC(=O)c2ccc3nn(CC(=O)N4CCN(c5ccccc5)CC4)c(=O)n3c2)cc1,0.73,1.58,-6.91
O=C(Cn1nc2ccc(Sc3cccc(F)c3)nn2c1=O)Nc1cccc(Cl)c1,-3.42,11.97,-3.34
COc1cccc(-n2ccn3c(SCC(=O)N4CCN(c5ccc(F)cc5)CC4)nnc3c2=O)c1,8.66,0.06,-10.47
CC(C)Cn1c(=O)c2sccc2n2c(=O)n(Cc3ccc(Br)cc3)nc12,4.98,-2.24,-27.05
COc1ccc(-c2cc3c4nn(CC(=O)Nc5cccc(C(C)=O)c5)c(=O)n4ccn3n2)cc1,3.99,4.25,-13.63
COc1cccc(-n2ccn3c(SCC(=O)c4cc(C)c(C)cc4C)nnc3c2=O)c1,11.25,2.17,-10.44
COC(=O)c1ccc(NC(=O)CSc2nc3ccccc3n3c(C(C)C)nnc23)cc1,12.96,4.43,-21.14
CCN(C(=O)Cn1nc2cc(C)nc(Nc3ccc(C)c(F)c3)n2c1=O)c1ccccc1,13.32,0.56,-6.91
Cc1cc2nn(CC(=O)Nc3cccc(C)c3C)c(=O)n2c(Nc2ccc(C)c(F)c2)n1,16.72,5.25,-5.98
Cc1ccc(-c2ccc3nn(CC(=O)N4CCN(c5ccccc5)CC4)c(=O)n3n2)cc1C,1.81,0.84,-5.58
COC(=O)c1ccc(CN(c2ccc(C)cc2)S(=O)(=O)c2ccc3nnc(C)n3c2)o1,8.84,0.1,-13.09
O=C(Cn1nc2c(N3CCOCC3)nccn2c1=O)NCc1ccc(Cl)cc1,8.43,3.53,-3.97
Cc1ccc(-c2ccc3nnc(CCC(=O)N4CCN(C(=O)c5ccco5)CC4)n3n2)cc1C,19.25,2.04,-14.25
Cc1ccc(NC(=O)Cn2nc3c(Sc4ccccc4)nccn3c2=O)c(Br)c1,0.72,22.67,-9.68
CC(C)Cn1c(=O)c2sccc2n2c(=O)n(Cc3ccc(Cl)cc3)nc12,2.18,-1.9,-15.45
COc1cccc(Sc2nc3ccccc3n3c(=O)n(CC(=O)Nc4ccc(C)c(C)c4)nc23)c1,5.05,20.61,-4.85
